The supplement of paper PMC13380429
Unmarked numbers belong to inactive results.

System: Vero E6 infected with SARS-CoV-2
Experiment: inhibition of SARS-CoV-2 cytopathic effect; higher = more antiviral protection, active = above 15
Conditions: 833.33 nM; 48 h

In order of falling “inhibition of SARS-CoV-2 cytopathic effect” value:
1. COC(=O)C1=C(C#N)NC(C)=C(C(=O)OC(C)C)C1c1cccc([N+](=O)[O-])c1 (stereo not drawn) [nilvadipine]  5.15%
2. CC(=O)N[C@@H](Cc1c[nH]c2ccccc12)C(=O)OCc1cc(C(F)(F)F)cc(C(F)(F)F)c1  1.61%
3. NC(=O)N/N=C/c1ccc(Oc2ccc(F)cc2)cc1  1.11%
4. Nc1ccc(S(=O)(=O)NC(=O)c2ccccc2)cc1 [sulfabenzamide]  -0.48%
5. CC(=O)N(CC(O)CN(C(C)=O)c1c(I)c(C(=O)NCC(O)CO)c(I)c(C(=O)NCC(O)CO)c1I)c1c(I)c(C(=O)NCC(O)CO)c(I)c(C(=O)NCC(O)CO)c1I (stereo not drawn) [iodixanol]  -0.66%
6. CN(C)CCCNC(=O)c1ccc(-c2cc(O)c3ncccc3c2)cc1  -0.72%
7. C[N+](C)(C)CCCCCC[N+](C)(C)C [hexamethonium]  -0.93%
8. COc1cc(OC)nc(O[C@H](C(=O)O)C(OC)(c2ccccc2)c2ccccc2)n1 [darusentan]  -2.26%

Same assay, conditions: 10000 nM; 48 h

In order of falling “inhibition of SARS-CoV-2 cytopathic effect” value:
1. CCC(CC)COC(=O)[C@H](C)N[P@](=O)(OC[C@H]1O[C@@](C#N)(c2ccc3c(N)ncnn23)[C@H](O)[C@@H]1O)Oc1ccccc1 [Remdesivir]  9.79%
2. CN(C)CCCNC(=O)c1ccc(-c2cc(O)c3ncccc3c2)cc1  6.05%
3. CC[C@H](C)C[C@H](C)CCCCCCCCC(=O)N[C@H]1C[C@@H](O)[C@@H](NCCN)NC(=O)[C@@H]2[C@@H](O)CCN2C(=O)[C@H]([C@H](O)CCN)NC(=O)[C@H]([C@H](O)[C@@H](O)c2ccc(O)cc2)NC(=O)[C@@H]2C[C@@H](O)CN2C(=O)[C@H]([C@@H](C)O)NC1=O [caspofungin]  5.37%
4. COc1ccc(NC(=O)c2ccc(-c3ccc(-c4noc(C)n4)cc3C)cc2)cc1OCCN(C)C  5.11%
5. CC(=O)N[C@@H](Cc1c[nH]c2ccccc12)C(=O)OCc1cc(C(F)(F)F)cc(C(F)(F)F)c1  4%
6. Oc1ccc(Nc2nc(-c3ccc(Cl)cc3)cs2)cc1  3.81%
7. COC(=O)C1=C(C#N)NC(C)=C(C(=O)OC(C)C)C1c1cccc([N+](=O)[O-])c1 (stereo not drawn) [nilvadipine]  3.78%
8. NC(=O)N/N=C/c1ccc(Oc2ccc(F)cc2)cc1  3.26%
9. CC(=O)c1ccc2c(c1)N(CCCN1CCC(CCO)CC1)c1ccccc1S2 [piperacetazine]  3.14%
10. CN(C)CCCCSC(=N)N  2.12%
11. CC[C@H]1[C@@H](O)[C@@H]2[C@H](CC[C@]3(C)[C@@H]([C@H](C)CCC(=O)O)CC[C@@H]23)[C@@]2(C)CC[C@@H](O)C[C@@H]12 [obeticholic-acid]  1.65%
12. Cc1cccc(C)c1NC(=O)c1ccccc1C(=O)O [ftaxilide]  1.39%
13. O=C(NC(=O)c1c(F)cccc1F)Nc1cc(Cl)c(OC(F)(F)C(F)C(F)(F)F)cc1Cl (stereo not drawn) [lufenuron]  1.2%
14. Cc1ccc2c(c1)[C@]13CCCC[C@@H]1[C@H](C2)N(C)CC3 [dimemorfan]  0.98%
15. O=C(/C=C/c1ccc2c(c1)OCO2)N1CCCCC1 [ilepcimide]  0.82%
16. Cc1onc(-c2ccccc2)c1-c1ccc(S(N)(=O)=O)cc1 [valdecoxib]  0.55%
17. O=C(COc1ccc(Cl)cc1)N1CCN(Cc2ccc3c(c2)OCO3)CC1 [fipexide]  0.49%
18. Oc1ccc([C@H]2COc3cc(O)ccc3C2)cc1 [equol]  0.31%
19. CCCn1cnc2c1c(=O)n(CCCCC(C)=O)c(=O)n2C [propentofylline]  0.29%
20. COc1ccc(-c2nc(C(=O)N3CCN(C)CC3)sc2-c2ccc(OC)cc2)cc1  0.19%
21. O=C(O)CNC(=O)c1ccccc1 [hippuric-acid]  0.17%
22. Cc1ccc(/C=C2\CNC/C(=C\c3ccc(C)cc3)C2=O)cc1  0.13%
23. NC(=O)c1ccccc1O [salicylamide]  0.13%
24. CC(C)Oc1ccc(-c2nc(-c3cccc4c3CC[C@H]4NCCC(=O)O)no2)cc1C#N  -0.03%
25. COc1cc(OC)nc(O[C@H](C(=O)O)C(OC)(c2ccccc2)c2ccccc2)n1 [darusentan]  -0.49%
26. CCN(C(C)=O)c1cccc(-c2ccnc3c(C#N)cnn23)c1  -0.53%
27. CC[C@H](C)[C@@H]1NC(=O)[C@H](Cc2ccc(O)cc2)NC(=O)[C@@H](N)CSSC[C@@H](C(=O)N2CCC[C@H]2C(=O)N[C@@H](CC(C)C)C(=O)NCC(N)=O)NC(=O)[C@H](CC(N)=O)NC(=O)[C@H](CCC(N)=O)NC1=O [oxytocin]  -0.57%
28. CC(C)CN(C[C@@H](O)[C@H](Cc1ccccc1)NC(=O)O[C@H]1CCOC1)S(=O)(=O)c1ccc(N)cc1 [amprenavir]  -0.72%
29. CC1Sc2c(C(=O)O)c(=O)c3cc(F)c(N4CCNCC4)cc3n21 (stereo not drawn) [ulifloxacin]  -0.79%
30. Nc1ccc(S(=O)(=O)NC(=O)c2ccccc2)cc1 [sulfabenzamide]  -0.81%
31. C[N+](C)(C)CCCCCC[N+](C)(C)C [hexamethonium]  -1.17%
32. Cc1cc(C)c(CNC(=O)c2cc(-c3ccc(CN4CCOCC4)cc3)cc3c2cnn3C2CCCC2)c(=O)[nH]1  -1.46%
33. N=C(N)NC(=N)Nc1ccccc1 [1-phenylbiguanide]  -1.5%
34. CC(=O)N(CC(O)CN(C(C)=O)c1c(I)c(C(=O)NCC(O)CO)c(I)c(C(=O)NCC(O)CO)c1I)c1c(I)c(C(=O)NCC(O)CO)c(I)c(C(=O)NCC(O)CO)c1I (stereo not drawn) [iodixanol]  -1.88%
35. COc1cc(OC)c(/C=C/S(=O)(=O)Cc2ccc(OC)c(OP(=O)(O)O)c2)c(OC)c1 [briciclib]  -1.99%
36. N#Cc1cc2c(OCC(O)CN3CCN(C(c4ccccc4)c4ccccc4)CC3)cccc2[nH]1 (stereo not drawn)  -2.26%
37. CCOc1nc2cccc(C(=O)OC(C)OC(=O)OC3CCCCC3)c2n1Cc1ccc(-c2ccccc2-c2nn[nH]n2)cc1 (stereo not drawn) [candesartan-cilexetil]  -2.32%
38. Cn1c(=O)c(F)c(Nc2ccc(I)cc2F)c2c(=O)n(C[C@@H](O)CO)cnc21  -12.3%
39. CC(C)(C)CC(C)(C)c1ccc(OCCOCC[N+](C)(C)Cc2ccccc2)cc1 [benzethonium]  -15.1%
40. Cc1cnc(Nc2ccc(N3CCN(C)CC3)cc2)nc1Nc1cccc(S(=O)(=O)NC(C)(C)C)c1  -21.1%
